In the library only some 1.1% were active in any assay of this set; here they are far more common.
mIDH1 inhibitor: qHTS for Inhibitors of mutant isocitrate dehydrogenase 1 (IDH1): qHTS; Isocitrate dehydrogenase [NADP] cytoplasmic (Homo sapiens), O75874; IDH1-R132H enzyme, NADPH consumption, diaphorase/resazurin fluorescence; Potency, µM (doses to about 76.6 µM), usual class: inhibitors; 0.093% of 390,000 active; AID 602179, 2012; note: nearly all actives have a fitted effect of over 65% in size
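IDH1-R132H (0.5 ug/mL) preincubated 30 min with compound, then NADPH (0.016 mM) and alpha-KG (2 mM) added; 80 min at RT, pH 7.5. Remaining NADPH coupled via diaphorase/resazurin to fluorescence (540/590 nm); concentration-response curves normalized to no-enzyme control.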
Eya2 phos inh: qHTS Assay for Inhibitors of the Phosphatase Activity of Eya2. recombinant Eya2, OMFP fluorescence dephosphorylation (OMFP is methylfluorescein phosphate). 0.006% of 330,000 active. AID 488837, 2010. Potency, µM (top dose mostly 76.9 µM), actives largely listed as inhibitors. Protein phosphatase EYA2 (Homo sapiens), O00167
Target sequence (O00167 whole entry, looked up): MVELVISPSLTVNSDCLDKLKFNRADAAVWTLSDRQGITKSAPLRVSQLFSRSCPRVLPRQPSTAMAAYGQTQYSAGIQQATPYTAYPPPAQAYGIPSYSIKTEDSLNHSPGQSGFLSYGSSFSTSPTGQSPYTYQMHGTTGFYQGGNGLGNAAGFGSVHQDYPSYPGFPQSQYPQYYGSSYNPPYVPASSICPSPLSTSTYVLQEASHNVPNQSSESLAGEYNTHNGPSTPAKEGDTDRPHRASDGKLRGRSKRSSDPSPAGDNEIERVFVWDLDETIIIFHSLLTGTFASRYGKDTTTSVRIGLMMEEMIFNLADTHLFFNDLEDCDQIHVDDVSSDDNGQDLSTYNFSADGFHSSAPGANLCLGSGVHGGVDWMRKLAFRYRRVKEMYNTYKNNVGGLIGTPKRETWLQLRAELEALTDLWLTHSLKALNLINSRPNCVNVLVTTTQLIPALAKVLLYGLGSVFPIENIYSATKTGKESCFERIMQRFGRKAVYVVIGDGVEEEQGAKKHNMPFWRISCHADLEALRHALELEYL
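Eya2 (0.2 uM) preincubated 10 min at ambient with compound, then OMFP substrate added at 50 uM; 10 min reaction in 50 mM HEPES pH 7.5, 50 mM NaCl, 5 uM MgCl2, 0.05% BSA, 1 mM DTT. Fluorescence read at Ex 485/Em 525 nm.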
RGS4 inhibitor: Inhibitors of Regulator of G Protein Signaling (RGS) 4: qHTS; Regulator of G-protein signaling 4 (Homo sapiens), P49798; Transcreener GDP fluorescence polarization, RGS4-accelerated GTP hydrolysis; Potency, µM (titrated, usually from 114 µM), actives largely listed as inhibitors; 0.039% of 390,000 active; note: nearly all actives have a fitted effect of over 75% in size
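MLSMR compounds (23 nl, pin-transferred) preincubated 10 min at room temperature with a 500nM (2x) first reagent, then RGS4 at 900nM (2x) plus Transcreener GDP mix added; fluorescence polarization (620/688 nm) read before and after 90 min at 30 °C.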
TrxR1 substrate: qHTS Assay for Substrates of Mammalian Selenoprotein Thioredoxin Reductase 1 (TrxR1): qHTS; Thioredoxin reductase 1, cytoplasmic (Rattus norvegicus), O89049; purified TrxR1 substrate turnover, NADPH consumption readout; Potency, µM (titrated, usually from 114 µM); 0.01% of 390,000 active; AID 588456, 2011; note: nearly all actives have a fitted effect of over 50% in size
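Rat TrxR1, dispensed at 90 nM, was prereduced with 400 uM NADPH (final) for 5 min at ~22 deg C, then incubated with compound 15 min before 400 uM selenite. A first-read NADPH fluorescence drop versus no-compound background flagged substrates.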
TrxR1 inh: qHTS Assay for Inhibitors of Mammalian Selenoprotein Thioredoxin Reductase 1 (TrxR1): qHTS; recombinant rTrxR1, NADPH fluorescence consumption, selenite substrate; Potency, µM (top dose mostly 114 µM), actives largely listed as inhibitors; 1% of 390,000 active; AID 588453, 2011; note: nearly all actives have a fitted effect of over 65% in size
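Rat TrxR1 (90 nM in the dispensed reagent) was pre-reduced with 400 uM NADPH for 5 min at room temperature, then incubated with compound for 15 min. After 400 uM selenite was added, NADPH fluorescence (Ex 340/Em 450 nm) was followed for 8 min.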
Numbers stand for hits; 0 = inactive; ? = inconclusive; - = no result given. Calls come from the whole dose curve; as a rule, active = well fitted curve in the direction sought with a large enough effect; inconclusive = small, poorly fitted or top-dose-only effect, or another doubt; inactive = no such curve, though single readings can be large; an effect the other way counts as inactive or inconclusive.

SMILES | mIDH1 inhibitor | Eya2 phos inh | RGS4 inhibitor | TrxR1 substrate | TrxR1 inh
CCCCCCCN(C(=O)CCl)c1cccc(C)c1 | 0 | 0 | 0 | 0 | 40µM
CCN1C(=O)[C@H]2[C@@H](c3ccc(-c4ccc(OC)cc4)c(OC)c3)N[C@@](Cc3ccccc3)(C(=O)OC)[C@H]2C1=O | 0 | 0 | 0 | 0 | 0
CC1(C)Cc2c(C#N)c(N3CCN(C(=O)c4ccccc4)CC3)nc(-c3ccco3)c2CS1 | 0 | 0 | 0 | 0 | 32µM
Cc1ccc(NC(=O)Nc2nnc(-c3ccccc3F)s2)cc1 | 0 | 0 | 0 | 0 | 0
CCCn1c(N)c(C(=O)CSc2ncn[nH]2)c(=O)n(C)c1=O | 0 | 0 | 0 | 0 | 0
CCNC(=O)N1CCN(/[N+]([O-])=N/Oc2ccc([N+](=O)[O-])cc2[N+](=O)[O-])CC1 | - | - | - | 0 | 14µM
Cc1ccc(C(=O)NNC(=O)CSc2nnc(-c3ccncc3)n2C)cc1 | 0 | 0 | 0 | 0 | 0
COc1cccc(NC(=O)Nc2nnc(CC(=O)NCc3ccccc3)s2)c1 | 0 | 0 | 0 | 0 | 0
COc1cc(/C=N/NC(=O)c2cc(C)oc2C)ccc1OCc1ccccc1 | 0 | 0 | 0 | 0 | 0
CC1CCN(S(=O)(=O)c2ccc(C(=O)N3CCCCC3C(=O)O)cc2)CC1 (stereo unspecified) | 0 | 0 | 0 | 0 | 0
COCCCNc1oc(COc2ccc(Cl)cc2Cl)nc1C#N | 0 | 0 | 0 | 0 | 25.1µM
CCOC(=O)c1sc2nc(C3CC3)cc(-c3ccc(OC)cc3)c2c1N | 0 | 0 | 0 | 0 | 50µM
COC(=O)c1cn[nH]c1NC(=S)Nc1ccc(C)cc1Cl | 0 | 0 | 0 | 0 | ?
Cc1ccc2nc(Cl)c(/C=N/NC(=O)CN3CCOCC3)cc2c1 | 0 | - | 0 | 0 | 0
N#C/C(=C\c1cccs1)C(=O)c1ccccc1Cl | 0 | 0 | ? | 0 | 13µM
CCC(=O)NC(=S)Nc1ccccc1C(=O)OC | 0 | 0 | 0 | 0 | 50µM
CS(=O)(=O)N(CC(=O)N1CCN(Cc2ccccc2)CC1)c1cccc(Cl)c1 | 0 | 0 | 0 | 0 | 0
CCN1CCOC(=O)C1CC(=O)Nc1cc(Cl)ccc1C (stereo unspecified) | 0 | - | 0 | 0 | 11µM
NS(=O)(=O)c1ccc(Cc2ncc(C(F)(F)F)cc2Cl)s1 | 0 | 0 | 0 | 0 | 0
O=C(O)/C=C/C(=O)Nc1ccccc1C(=O)Nc1ccccc1 | 0 | 0 | 0 | 0 | 40µM
O=C(c1ccco1)N1CCN(S(=O)(=O)c2ccc(Br)s2)CC1 | 0 | 0 | 0 | 0 | 10µM
COc1cc(C(=O)N/N=C/c2coc3ccccc3c2=O)cc(OC)c1OC | 0 | 0 | 0 | 0 | 0
CCS(=O)(=O)c1ncc(Cl)c(C(=O)N2CCN(c3cccc(Cl)c3)CC2)n1 | 0 | - | 0 | 0 | 0.4µM
CN(C)S(=O)(=O)c1ccc(C(=O)Nc2cccc(C(=O)O)c2)cc1 | 0 | - | 0 | 0 | 0
C=CCn1c(SCC(=O)N2CCCC2=O)nc2sc(CC)cc2c1=O | 0 | 0 | 0 | 0 | 0
SMILES | mIDH1 inhibitor | Eya2 phos inh | RGS4 inhibitor | TrxR1 substrate | TrxR1 inh
COc1ccc(NC(=O)CCCn2c(=O)c3cccn3c3cccnc32)cc1Cl | 0 | - | 0 | 0 | 0
Cc1cc(SCC(=O)NC(=O)NCc2ccco2)nc2ccccc12 | 0 | 0 | 0 | 0 | 71µM
COc1ccc(C2c3ccc(O)cc3Oc3ncn(Cc4ccco4)c(=N)c32)cc1 (stereo unspecified) | 0 | 0 | 0 | 0 | 50.1µM
CCN1C(=O)/C(=C\C(=O)c2cccs2)c2cc(Br)ccc21 | 0 | 0 | ? | 0 | 18µM
CCOc1ccc(CC(=O)C2C(=O)CC(C)(C)CC2=O)cc1OCC | 0 | 0 | 0 | 0 | 35µM
O=C1c2ccccc2C(=O)N1OS(=O)(=O)c1ccc(F)cc1 | 0 | 0 | 0 | 0 | 0

Assay outcomes: PubChem, National Center for Advancing Translational Sciences (NCATS)
